Source: PubChem BioAssay AID1861 (The Scripps Research Institute Molecular Screening Center, 2009)
Among all 290,000 compounds or so, about 3,100 (1.1%) were called active. Cut-off read from the data, not from the text of the source: active = inhibition above about 16% (passing the limit was not always enough); inactive = the rest. Shown is part of a subset that was picked to be rich in actives.

target: Neuropeptides B/W receptor type 1 (Homo sapiens) (UniProt P48145); assay: GPR7 receptor antagonists, primary screen, cell-based, fluorescence, single concentration (AID 1861); details: GPR7-expressing cells, fluorescence antagonist assay; at 4.4 µM; stronger effect = higher value;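 note: cells stimulated with the agonist NPW; 0% = agonist with vehicle and 100% = vehicle without agonist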
Sequence (P48145 whole entry, looked up): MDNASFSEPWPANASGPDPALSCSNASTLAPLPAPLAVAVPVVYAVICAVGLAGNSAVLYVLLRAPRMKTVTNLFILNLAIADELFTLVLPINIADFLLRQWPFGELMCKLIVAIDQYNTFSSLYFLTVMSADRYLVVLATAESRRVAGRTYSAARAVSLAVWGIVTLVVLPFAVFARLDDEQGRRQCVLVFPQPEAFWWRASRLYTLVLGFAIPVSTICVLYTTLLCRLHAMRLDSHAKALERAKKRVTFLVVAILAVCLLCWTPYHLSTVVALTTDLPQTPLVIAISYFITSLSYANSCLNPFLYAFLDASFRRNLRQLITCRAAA

Row | SMILES | inhibition
1 | CCOC(=O)C1(CCc2ccccc2)CCN(Cc2ccco2)CC1 | -1.12% (inactive)
2 | CCOC(=O)C1(Cc2ccc(Cl)cc2)CCN(C(C)CCn2cccn2)CC1 (stereo not given) | 37.6% (active)
3 | COc1ccc(Br)cc1CNCCc1cccc(Cl)c1 | 35.6% (active)
4 | CCCCCCN=C(CC)c1c(O)n(CCCC)c(=O)[nH]c1=O | -13.1% (inactive)
5 | Cc1ccnc(-n2c(C)cc(/C=C3\C(=O)NC(=S)N(C)C3=O)c2C)c1 | -2.63% (inactive)
6 | CSc1ccc(C(=O)C2CCCN(Cc3ccn[nH]3)C2)cc1 (stereo not given) | 5.68% (inactive)
7 | COc1cc2nc(N3CCN(C(=O)[C@@H]4CCCO4)CC3)nc(N)c2cc1OC | -11.2% (inactive)
8 | COc1ccc(CNCCc2c[nH]c3ccccc23)cc1OC | 3.96% (inactive)
9 | Cc1c(Oc2cc(NN3CCCCC3)c([N+](=O)[O-])cc2[N+](=O)[O-])cccc1[N+](=O)[O-] | -6.67% (inactive)
10 | CCOc1ccc(-c2cc(C)[n+](CCN(CC)CC)c(-c3ccc(OCC)cc3)c2)cc1 | 24.6% (active)
11 | CCC(C)n1c(O)c(/C=N/Nc2nc3c(c(=O)n(C)c(=O)n3C)n2C)c(=O)[nH]c1=S (stereo not given) | -8.09% (inactive)
12 | COC(=O)N(c1ccc(OC)cc1)P1(=S)OCCC(C)O1 (stereo not given) | -1.86% (inactive)
13 | CN1CCC(OC(=O)c2cccc(F)c2)CC1 | 1.33% (inactive)
14 | CCN1CCN(Cc2cc(OC)c3c(c2)OCO3)CC1 | -5.46% (inactive)
15 | COc1ccc(CNCCc2ccc3c(c2)OCO3)c(OC)c1OC | 18.9% (inactive)
